Test results published in ChEMBL document CHEMBL3988442, “University of Dundee, Small-Polar-MMV Screening Library” (2021).
For some of these results: Entries with a potency or affinity are not part of this list.

How the values were obtained:
Design in all cases: scale not given: direction of the effect not stated beside the values
[1] = molecular target: Protein translocase subunit SecA (Escherichia coli (strain K12)) (UniProt P10408); experiment: Assay to Identify E. coli SecA ATPase Inhibitors; format: functional; conditions: 30 µM
Protein translocase subunit SecA (Escherichia coli (strain K12)), sequence (P10408 whole entry): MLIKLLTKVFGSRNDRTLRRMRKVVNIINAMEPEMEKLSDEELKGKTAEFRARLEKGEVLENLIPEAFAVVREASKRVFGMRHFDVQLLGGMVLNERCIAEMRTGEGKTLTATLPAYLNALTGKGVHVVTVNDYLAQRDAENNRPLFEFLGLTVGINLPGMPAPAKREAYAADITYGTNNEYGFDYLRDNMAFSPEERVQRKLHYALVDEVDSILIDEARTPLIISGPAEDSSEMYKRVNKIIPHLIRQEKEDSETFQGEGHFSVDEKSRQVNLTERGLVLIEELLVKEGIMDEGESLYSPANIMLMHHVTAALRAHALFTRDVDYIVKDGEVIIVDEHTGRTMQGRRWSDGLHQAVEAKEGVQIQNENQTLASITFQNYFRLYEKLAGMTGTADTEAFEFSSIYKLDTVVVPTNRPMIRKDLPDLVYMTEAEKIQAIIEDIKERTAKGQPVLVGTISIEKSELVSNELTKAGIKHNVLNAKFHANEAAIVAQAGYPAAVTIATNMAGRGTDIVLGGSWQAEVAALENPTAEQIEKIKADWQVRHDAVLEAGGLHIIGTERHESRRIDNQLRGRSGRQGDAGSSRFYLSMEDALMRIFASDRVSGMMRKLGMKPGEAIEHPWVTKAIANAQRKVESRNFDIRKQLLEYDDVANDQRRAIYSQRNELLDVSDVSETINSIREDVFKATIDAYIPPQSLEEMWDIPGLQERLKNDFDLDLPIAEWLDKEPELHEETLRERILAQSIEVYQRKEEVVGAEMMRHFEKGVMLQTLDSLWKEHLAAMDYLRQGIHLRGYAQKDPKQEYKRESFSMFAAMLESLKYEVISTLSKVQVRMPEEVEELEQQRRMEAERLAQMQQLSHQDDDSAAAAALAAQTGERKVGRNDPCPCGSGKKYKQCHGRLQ

[2] = molecular target: T1, Ubiquitin-activating enzyme e1, putative (Leishmania donovani (strain BPK282A1)) (UniProt E9BSI1); experiment: Leishmania donovani Ubiquitin Activating Enzyme (LdE1); format: functional; conditions: 30 µM
T1 sequence (whole entry): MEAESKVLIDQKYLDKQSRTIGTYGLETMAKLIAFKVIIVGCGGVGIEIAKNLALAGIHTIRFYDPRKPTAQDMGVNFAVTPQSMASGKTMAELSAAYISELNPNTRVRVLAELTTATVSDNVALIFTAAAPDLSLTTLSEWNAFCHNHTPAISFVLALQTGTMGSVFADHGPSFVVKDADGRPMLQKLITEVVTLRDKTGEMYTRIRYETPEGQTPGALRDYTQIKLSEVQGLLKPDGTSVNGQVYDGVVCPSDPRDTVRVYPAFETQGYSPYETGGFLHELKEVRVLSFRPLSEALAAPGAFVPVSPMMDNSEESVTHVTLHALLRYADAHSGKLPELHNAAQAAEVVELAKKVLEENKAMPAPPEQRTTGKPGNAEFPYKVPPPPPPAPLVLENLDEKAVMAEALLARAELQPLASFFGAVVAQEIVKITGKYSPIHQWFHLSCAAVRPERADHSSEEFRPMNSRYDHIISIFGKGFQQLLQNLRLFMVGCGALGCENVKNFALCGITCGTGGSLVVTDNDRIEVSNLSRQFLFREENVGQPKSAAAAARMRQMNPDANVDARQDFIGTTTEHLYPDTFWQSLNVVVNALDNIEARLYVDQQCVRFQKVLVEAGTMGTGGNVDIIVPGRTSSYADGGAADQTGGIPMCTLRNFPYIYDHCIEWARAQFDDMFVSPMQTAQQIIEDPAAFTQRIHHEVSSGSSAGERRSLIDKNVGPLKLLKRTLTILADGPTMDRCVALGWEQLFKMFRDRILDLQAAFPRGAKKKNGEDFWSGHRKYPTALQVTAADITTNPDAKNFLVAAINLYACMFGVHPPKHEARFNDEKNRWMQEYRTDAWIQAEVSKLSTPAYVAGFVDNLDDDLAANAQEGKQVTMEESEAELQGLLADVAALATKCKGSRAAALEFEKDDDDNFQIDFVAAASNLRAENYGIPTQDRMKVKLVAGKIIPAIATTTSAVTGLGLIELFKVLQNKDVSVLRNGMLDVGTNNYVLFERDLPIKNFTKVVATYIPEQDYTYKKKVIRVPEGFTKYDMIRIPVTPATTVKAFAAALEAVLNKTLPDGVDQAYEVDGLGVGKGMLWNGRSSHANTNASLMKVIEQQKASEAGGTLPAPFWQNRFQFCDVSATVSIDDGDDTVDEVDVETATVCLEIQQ

[3] = molecular target: AMP-activated protein kinase, AMPK (Homo sapiens) (UniProt P54646+O43741+P54619+Q9UGJ0+Q9Y478+Q13131+Q9UGI9); experiment: AMP-dependent Kinase enzyme assay. An in vitro enzyme assay that detects ADP turnover that is directly proportional to AMPK activity. This uses naive AMPK that is activated during the assay with MK-8722; format: functional; conditions: 30 µM
[4] = molecular target: Sialic acid-binding Ig-like lectin 9 (Homo sapiens) (UniProt Q9Y336); experiment: Hs-Siglec9 ALPHAscreen SOP 20170721; conditions: 10 µM
Sialic acid-binding Ig-like lectin 9 (Homo sapiens), sequence (Q9Y336 whole entry): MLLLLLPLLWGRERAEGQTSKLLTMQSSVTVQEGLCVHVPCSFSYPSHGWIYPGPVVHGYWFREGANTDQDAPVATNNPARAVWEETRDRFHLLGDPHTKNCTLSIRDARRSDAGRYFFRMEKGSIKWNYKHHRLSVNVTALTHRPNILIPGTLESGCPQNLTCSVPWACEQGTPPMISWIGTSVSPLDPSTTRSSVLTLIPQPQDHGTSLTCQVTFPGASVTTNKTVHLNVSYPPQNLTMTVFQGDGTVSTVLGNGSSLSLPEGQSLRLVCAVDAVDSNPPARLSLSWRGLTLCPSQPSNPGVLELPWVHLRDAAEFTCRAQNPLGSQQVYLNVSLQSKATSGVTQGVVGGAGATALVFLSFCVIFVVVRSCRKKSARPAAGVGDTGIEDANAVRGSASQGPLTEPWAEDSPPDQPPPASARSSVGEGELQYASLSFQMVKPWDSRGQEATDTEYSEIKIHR

Trypanosoma cruzi = experiment: Trypanosoma cruzi phosphomannomutase and mannose-1-phosphate guanylyltransferase assay; format: functional; conditions: 10 µM
[5] = molecular target: T2, Arginase-2, mitochondrial (Homo sapiens) (UniProt P78540); experiment: in vitro enzyme assay to detect the production of urea directly proportional to the activity of Arginase II; format: functional; conditions: 33.3 µM; note: in the data most compounds retested in dose-response had high values
T2 sequence (whole entry): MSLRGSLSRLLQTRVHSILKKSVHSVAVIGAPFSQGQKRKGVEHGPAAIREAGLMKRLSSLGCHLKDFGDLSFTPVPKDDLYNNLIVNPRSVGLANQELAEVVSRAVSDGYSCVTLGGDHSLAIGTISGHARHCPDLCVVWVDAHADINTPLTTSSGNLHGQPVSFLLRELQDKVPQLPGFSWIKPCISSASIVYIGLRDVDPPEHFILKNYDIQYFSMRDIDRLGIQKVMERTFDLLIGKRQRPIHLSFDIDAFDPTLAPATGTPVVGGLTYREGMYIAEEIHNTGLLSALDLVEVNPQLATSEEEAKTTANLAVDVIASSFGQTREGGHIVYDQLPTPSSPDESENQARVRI

[6] = molecular target: T3, Proteasome subunit beta (Trypanosoma cruzi) (UniProt O96673); experiment: Trypanosoma cruzi proteasome chymotrypsin-like activity (TcProtChymo) assay.; note: in the data most compounds retested in dose-response had high values; format: functional; conditions: 9.37 µM
T3 sequence (whole entry): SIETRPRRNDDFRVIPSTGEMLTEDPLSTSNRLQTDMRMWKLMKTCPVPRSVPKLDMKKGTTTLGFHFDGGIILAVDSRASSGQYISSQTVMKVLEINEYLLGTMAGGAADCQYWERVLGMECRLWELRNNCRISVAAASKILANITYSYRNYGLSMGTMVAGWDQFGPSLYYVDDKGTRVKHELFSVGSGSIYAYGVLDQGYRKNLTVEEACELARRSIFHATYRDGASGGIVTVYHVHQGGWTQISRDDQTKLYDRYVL

Homo sapiens = organism: Homo sapiens; experiment: To identify inhibition of the IFN signalling (Jak-Stat) pathway via expression of an eGFP reporter gene under the control of an IFN-stimulated response element (ISRE) containing MxA promoter.; format: functional; conditions: 30 µM
[7] = molecular target: T4, Tyrosyl-tRNA synthetase, putative (Trypanosoma cruzi (strain CL Brener)) (UniProt Q4DSP6); experiment: Trypanosoma cruzi tyrosyl tRNA synthetase (TcYRS) _High Tyrosine SOP; format: functional; conditions: 30 µM; note: in the data most compounds retested in dose-response had high values
T4 sequence (whole entry): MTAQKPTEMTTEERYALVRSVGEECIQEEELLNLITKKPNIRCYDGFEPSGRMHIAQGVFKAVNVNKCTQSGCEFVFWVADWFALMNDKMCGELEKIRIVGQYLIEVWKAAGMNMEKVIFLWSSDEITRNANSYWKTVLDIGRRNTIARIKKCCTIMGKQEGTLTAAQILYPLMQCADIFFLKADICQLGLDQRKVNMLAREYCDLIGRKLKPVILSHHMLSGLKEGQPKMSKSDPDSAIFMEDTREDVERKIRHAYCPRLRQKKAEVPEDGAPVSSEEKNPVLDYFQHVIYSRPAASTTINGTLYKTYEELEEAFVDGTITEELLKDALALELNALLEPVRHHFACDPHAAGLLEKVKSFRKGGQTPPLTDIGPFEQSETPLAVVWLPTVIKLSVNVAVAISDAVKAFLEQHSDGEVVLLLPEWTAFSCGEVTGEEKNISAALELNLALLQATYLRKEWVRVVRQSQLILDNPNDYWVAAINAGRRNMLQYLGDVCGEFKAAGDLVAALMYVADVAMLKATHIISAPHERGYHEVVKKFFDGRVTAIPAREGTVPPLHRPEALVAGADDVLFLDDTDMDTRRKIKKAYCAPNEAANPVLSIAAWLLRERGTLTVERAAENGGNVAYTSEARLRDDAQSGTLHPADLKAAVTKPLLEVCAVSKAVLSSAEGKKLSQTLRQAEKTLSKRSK

[8] = molecular target: T4, Tyrosyl-tRNA synthetase, putative (Trypanosoma cruzi (strain CL Brener)); experiment: Trypanosoma cruzi tyrosyl tRNA synthetase (TcYRS) SOP; format: functional; conditions: 30 µM
[9] = molecular target: Chromo domain-containing protein 1 (Saccharomyces cerevisiae (strain ATCC 204508 / S288c) (Baker's yeast)) (UniProt P32657); experiment: ScCHD-1 Enzyme Inhibition Assay; format: functional; conditions: 30 µM; note: in the data most compounds retested in dose-response had high values
Chromo domain-containing protein 1 (Saccharomyces cerevisiae (strain ATCC 204508 / S288c) (Baker's yeast)), sequence (P32657 whole entry, the tested form may be a part): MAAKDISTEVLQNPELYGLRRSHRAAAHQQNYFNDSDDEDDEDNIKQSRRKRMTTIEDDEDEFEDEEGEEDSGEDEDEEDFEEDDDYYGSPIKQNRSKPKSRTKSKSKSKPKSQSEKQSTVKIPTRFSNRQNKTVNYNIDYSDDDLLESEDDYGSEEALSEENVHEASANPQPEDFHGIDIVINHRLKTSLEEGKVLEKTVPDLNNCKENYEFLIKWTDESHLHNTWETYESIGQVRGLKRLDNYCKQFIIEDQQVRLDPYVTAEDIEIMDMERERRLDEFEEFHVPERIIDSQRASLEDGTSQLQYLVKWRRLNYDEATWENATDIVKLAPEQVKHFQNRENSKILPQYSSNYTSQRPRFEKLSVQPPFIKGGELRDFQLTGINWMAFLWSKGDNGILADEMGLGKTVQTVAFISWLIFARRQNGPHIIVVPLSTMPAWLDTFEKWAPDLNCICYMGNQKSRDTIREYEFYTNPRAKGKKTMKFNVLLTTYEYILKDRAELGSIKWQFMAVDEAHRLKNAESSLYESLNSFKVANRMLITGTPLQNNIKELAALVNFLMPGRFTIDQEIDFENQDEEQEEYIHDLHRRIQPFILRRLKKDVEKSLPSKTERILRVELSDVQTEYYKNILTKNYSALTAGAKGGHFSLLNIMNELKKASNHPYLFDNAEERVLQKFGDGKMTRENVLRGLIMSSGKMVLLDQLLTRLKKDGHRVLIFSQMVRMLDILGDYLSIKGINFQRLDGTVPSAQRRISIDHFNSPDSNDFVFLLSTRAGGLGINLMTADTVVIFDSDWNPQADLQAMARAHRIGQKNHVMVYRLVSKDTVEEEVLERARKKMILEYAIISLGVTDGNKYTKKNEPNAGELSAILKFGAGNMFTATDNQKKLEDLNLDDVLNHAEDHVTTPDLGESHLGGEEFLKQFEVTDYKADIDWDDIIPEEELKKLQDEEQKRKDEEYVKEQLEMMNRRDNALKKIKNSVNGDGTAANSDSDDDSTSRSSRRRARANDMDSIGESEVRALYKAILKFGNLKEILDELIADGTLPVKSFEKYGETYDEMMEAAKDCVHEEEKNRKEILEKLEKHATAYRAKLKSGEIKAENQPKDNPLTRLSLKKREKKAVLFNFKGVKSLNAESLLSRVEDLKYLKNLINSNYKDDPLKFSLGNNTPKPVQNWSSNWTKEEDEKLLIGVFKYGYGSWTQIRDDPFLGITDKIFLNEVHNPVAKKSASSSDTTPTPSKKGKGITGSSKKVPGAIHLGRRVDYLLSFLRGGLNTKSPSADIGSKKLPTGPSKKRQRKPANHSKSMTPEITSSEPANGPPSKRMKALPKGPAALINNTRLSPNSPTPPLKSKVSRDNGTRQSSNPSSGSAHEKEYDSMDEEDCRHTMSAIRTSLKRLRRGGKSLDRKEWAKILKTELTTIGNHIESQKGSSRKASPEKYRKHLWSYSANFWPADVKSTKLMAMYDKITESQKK

SMILES	Percent Effect [1]	Percent Effect [2]	Percent Effect [3]	Percent Effect [4]	Percent Effect (Trypanosoma cruzi)	Percent Effect [5]	Percent Effect [6]	Percent Effect (Homo sapiens)	Percent Effect [7]	Percent Effect [8]	Percent Effect [9]
O=C(NC[C@H]1OC[C@@H]2CCN(C(=O)c3ccco3)C[C@@H]21)C1CC1	-4.23%	2.7%	1.41%	-2.71%	-3.81%	5.21%	10.6%	-3.1%	2.15%	11.1%	-4.6%
CCc1ccc(C(=O)N2CCN(CC(C)O)CC2)o1 (stereo not given)	0.315%	21.1%	-5.4%	-6.92%	5.08%	6.13%	16.2%	3.74%	1.47%	19.5%	-12.7%
CC(=O)c1ccc(N2CCC(CO)(CCOc3ccccc3)CC2)nc1	-4.34%	0%	3.88%	4.67%	-3.05%	20.7%	9.48%	20.6%	3.23%	8.64%	1.85%
O=S(=O)(c1ccccc1)N1CCC2(CCCN2CC2CCCC2)C1 (stereo not given)	-2.93%	-21.6%	-3%	2.91%	-0.489%	4.78%	13.3%	-13.9%	6.49%	5.13%	11%
CS(=O)(=O)N[C@@H]1CCO[C@]2(CCN(C(=O)C3=CCCC3)C2)C1	-2.88%	13.5%	3.79%	-4.46%	-2.25%	14.3%	23.2%	-15.3%	5.41%	12.8%	-3.57%
CC(CNC(=O)c1cccnc1Oc1cccnc1)N(C)C (stereo not given)	-0.805%	18.9%	-3.66%	10.5%	6.56%	10%	12.9%	4.67%	4.76%	17.1%	-1.51%
COc1c(C)cnc(CN2CCOC(Cn3nc(C)nc3C)C2)c1C (stereo not given)	-3.44%	7.59%	-1.91%	11%	1.6%	4.94%	-8.11%	-11.7%	2.46%	-8.86%	0.784%
CCN1CCC(NC(=O)CN2CCCC2Cn2nc(C)cc2C)CC1 (stereo not given)	-3.31%	2.7%	-2.56%	6.76%	-3.3%	-5.61%	-0.54%	3.04%	4.43%	1.24%	0.399%
O=C(c1ccccc1-n1cccn1)N1CCCN(c2cccnn2)CC1	-2.4%	-15.6%	5.31%	10.5%	-0.294%	1.05%	9.46%	-6.03%	0.952%	9.41%	-13.5%
CC1COCCN1Cc1nc(-c2cccs2)no1 (stereo not given)	-2.46%	10.8%	138%	-4.28%	-3.49%	-2.4%	11.5%	13.2%	4.43%	13.6%	-7.61%
CCCNC(=O)CNC(=O)CCc1ccccc1Br	0.865%	6.94%	-6.34%	-5.04%	1.85%	13.7%	18.1%	-8.19%	2.1%	7.69%	-2.27%
CC(=O)N(C)c1nc(CN2CCOC(Cn3cc(C)cn3)C2)cs1 (stereo not given)	-1.65%	28.6%	-5.25%	-17.3%	3.82%	-6.95%	17.4%	16.8%	8.57%	30.6%	-22.3%
CC(C)C(=O)N1CCN(C(=O)CCc2nnc(-c3ccccc3)o2)CC1	-1.03%	5.06%	-0.0997%	0.624%	-4.06%	4.94%	0.901%	16.1%	3.45%	8.86%	-7.27%
CSCCCN1CCn2nc(CNC(C)=O)cc2C1	-4.2%	0%	6.86%	4.06%	-7.05%	-0.455%	8.16%	27.3%	-1.07%	-2.5%	-4.5%
COCC1CN(C(=O)c2ccnnc2)Cc2c1cnn2C (stereo not given)	-3.58%	-5.33%	7.75%	-1.95%	4.33%	-3.5%	9.6%	9.47%	4.25%	1.28%	-4.09%
Cc1ccc2c(c1)c(CNC(=O)C1CC(=O)N(C3CCCC3)C1)nn2C (stereo not given)	1.21%	0%	4.01%	6.8%	-7.34%	-1.43%	21%	10%	3.7%	0%	-5.94%
O=C(Nc1ccccc1OC(F)F)C1=NN(c2ccccc2)C(=O)CN1	-1.64%	10.1%	-3.73%	-7.92%	-3.87%	3.04%	8.11%	8.86%	-0.493%	11.4%	-4.54%
COc1c(CNCc2ccc(N(C)C)nc2)c(C(C)C)nn1C	-3.16%	13.2%	-3.28%	6.83%	6.39%	4.6%	6.01%	13.5%	5.39%	17.1%	-12.6%
O=C(c1ccc(-n2cccn2)nc1)N1CCCN(c2cccnn2)CC1	-2.01%	0%	6.8%	-1.08%	-6.76%	1.47%	13%	-7.18%	-0.952%	0%	-11.3%
Cc1ccc(CC(=O)N(C)CC2(O)CCN(c3ccccn3)C2)s1 (stereo not given)	-3.85%	-1.35%	12.4%	-1.42%	0.198%	-2.09%	0%	1.85%	4.3%	6.49%	-1.65%
